# ELG1 DNA repair: blocks ELG1-dependent DNA repair in HEK293T cells; HEK293T ELG1-luciferase reporter, luminescence, 16 h; DNA damage induced by 5-fluorouridine; Potency, µM (titrated, usually from 46.1 µM), for inactives: at the top dose activity change, negative = inhibition, usual class: inhibitors; 330,000 tested, 2.3% active; AID 504467; also: potency is read from the fitted curve at half-maximal effect; nearly all actives have a fitted effect of over 55% in size
#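 In this reporter screen, reduction of luminescence relative to DMSO vehicle indicated activity. Compounds and 5-fluorouridine were added together to 2,000 cells per well, incubated for 16 hr at 37 °C, then developed with ONE-Glo.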
# Sfp PPTase inh: inhibitors of Bacillus subtilis Sfp phosphopantetheinyl transferase | Q9F4F7 | Potency, µM, for inactives: largest response in the series, negative = inhibition, actives largely listed as inhibitors | AID 1490 | Biochemical Sfp PPTase activity, qHTS | 310,000 tested, 3.5% active;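 also: the enzyme is Sfp with the accession as filed and its product quenches rhodamine fluorescence; potency is read from the fitted curve at half-maximal effect; 0% = enzyme reaction without inhibitor and -100% = no enzyme wells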
#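 After 15 min at room temperature with compound, 15 nM Sfp received 5 uM rhodamine-CoA plus 12.5 uM BHQ-2-ybbR (50 mM Hepes pH 7.6, 10 mM MgCl2). Rate came from the fluorescence difference over 30 min, ex 525/em 598 nm.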
# Giardia kill: kills Giardia lamblia. activity change, % at 7.66 µM, hits read low. AID 540267. 340,000 tested, 0.15% active. Giardia lamblia trophozoite viability; in the data active = activity change below about -80%; inconclusive = between about -30% and that limit;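 also: parasites exposed to compound for two days anaerobically before the ATP read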
#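 Trophozoite viability was measured as ATP-dependent luminescence, read 15-30 min after reagent addition. Before that, parasites at 100 cells/well were exposed to compounds for 48 h, anaerobically, at 37 deg C.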
# Coupling enz: counter-screen for Giardia aldolase inhibitors: coupling enzyme system; coupling enzyme system counterscreen, AmpLite Red fluorescence; activity change, negative = inhibition, % at 58.2 µM, hits read low; 290,000 tested, 0.67% active; in the data active = activity change below about -30%
#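 Counterscreen of the coupled detection system alone, without aldolase: glyceraldehyde-3-phosphate coupling enzymes plus AmpLite Red readout. Compounds at 57.5 uM final, 10 min RT preincubation, 20 min RT reaction, fluorescence 525/598 nm.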
# * = called active by the depositor; ? = inconclusive; nt = no result shown. Most compounds without a hit are left out; they make up all but 5.5% or so of the library. Unless noted, calls follow the shape of the dose curve; as a rule, active = well fitted curve in the direction sought with a large enough effect; inconclusive = small, poorly fitted or top-dose-only effect, or another doubt; inactive = no such curve, though single readings can be large; an effect the other way counts as inactive or inconclusive. Unless noted, % is scaled to controls: 0 for no effect and ±100 for the full control effect.
SMILES,ELG1 DNA repair,Sfp PPTase inh,Giardia kill,Coupling enz
CCN(CC)S(=O)(=O)c1cc(NC(=O)c2ccc3c(c2)NC(=O)C(C)S3)ccc1C (stereo not given),?,nt,-18,nt
c1ccc(CNc2ncncc2-c2ccc3c(c2)OCO3)cc1,nt,-8%,nt,-5
COc1ccccc1/C=C/C(=O)c1c2c(c(C)[nH]c1=O)CCCC2,18µM*,5%,11,-11
CCN1C(=NCCCOC(C)C)N[C@@H](CCc2ccccc2)[C@H](C(=O)NCCCOC(C)C)[C@H]1C,?,0%,16,1
CCCn1c(/C=C/c2ccco2)nc2ccccc21,?,35µM*,-9,-10
COc1ccccc1N(C)S(=O)(=O)c1ccc(C(=O)Nc2ccc(N3CCOCC3)cc2)cc1,23µM*,15%,-8,-2
Cc1nc(NC(=O)CSc2nnc(C3CC3)n2N)c(Cl)cc1Cl,0%,nt,18,nt
N#Cc1cccc(S(=O)(=O)N2CCN(c3nc(-c4cccs4)nc4ccccc34)CC2)c1,nt,nt,17,nt
Cc1ccc(NS(=O)(=O)c2ccc(Cl)c(C(=O)Nc3ccccc3-c3nc4ccccc4[nH]3)c2)cc1C,9.2µM*,18%,0,-3
c1ccc2oc(SCc3cn4ccsc4n3)nc2c1,?,50µM*,-6,3
COc1ccc(CN2CCN(C(=O)C3CCC(CNS(=O)(=O)c4ccc(C)cc4)CC3)CC2)c(OC)c1OC (stereo not given),12µM*,14%,-7,0
COCCn1c(-c2ccc(Br)cc2)csc1=Nc1cccnc1,12µM*,-3%,-18,3
Cc1ccc(/C=N/NC(=O)c2ccncc2)cc1,8%,13%,?,-2
CCN(CC)S(=O)(=O)c1ccc(C(=O)NC(=S)N(CCC#N)Cc2cccnc2)cc1,-6%,-23%,-16,0
COCCn1c(N)c(C(=O)OCc2ccccc2)c2nc3ccccc3nc21,?,-18%,4,-37*
CSC1=N/C(=C\c2ccc(C)o2)C(=O)S1,-6%,?,-3,1
Cc1noc(C)c1CSc1ccccc1C(=O)N(C)CC(=O)Nc1cccc(F)c1,5%,nt,14,nt
COc1ccc(C(=O)NCCCNC(=O)c2cnccn2)cc1Br,14%,11%,-14,2
O=c1c([N+](=O)[O-])cccn1Cc1cccc(Br)c1,0%,11%,-85*,0
COC(=O)c1c(NC(=S)Nc2cc(OC)c(Cl)cc2OC)sc2c1CCCCC2,17%,?,-1,-10
O=C(N/N=C/c1cn(CCOc2ccccc2)c2ccccc12)c1ccncc1,-12%,-3%,12,1
Cc1ccc(CNC(=O)c2ccc(CNS(=O)(=O)c3ccc4c(c3)C(C)(C)C(=O)N4C)cc2)o1,-5%,50µM*,-8,3
Cc1c2oc3c(C)ccc(C(=O)N[C@@H]4C(=O)N[C@H](C(C)C)C(=O)N5CCC[C@H]5C(=O)N(C)CC(=O)N(C)[C@@H](C(C)C)C(=O)O[C@@H]4C)c3nc-2c(C(=O)N[C@@H]2C(=O)N[C@H](C(C)C)C(=O)N3CCC[C@H]3C(=O)N(C)CC(=O)N(C)[C@@H](C(C)C)C(=O)O[C@@H]2C)c(N)c1=O,nt,-5%,nt,-36*
CN(C)S(=O)(=O)c1cccc(NC(=O)c2cc(=O)[nH]c(=O)[nH]2)c1,17%,?,-22,9
COc1ccc(NC(=O)CN2C(=O)S/C(=C/c3cccn3-c3ccc(C(=O)O)cc3)C2=O)cc1,6%,-5%,nt,nt
SMILES,ELG1 DNA repair,Sfp PPTase inh,Giardia kill,Coupling enz
COC(=O)Cn1cnc2c(nnn2-c2ccc(OC)cc2)c1=O,0%,0%,-3,0
C[C@@H]1CN([C@@H](C)CO)C(=O)c2cccc(NC(=O)Nc3ccccc3)c2O[C@H]1CN(C)C(=O)Nc1cccc2ccccc12,-26%,nt,-3,nt
Cc1cnc(C(=O)OCC(=O)Nc2ccccc2-c2ccccc2)cn1,-20%,nt,-14,nt
CCc1nc(CN(C)C(=O)C2CCC(=O)N(Cc3cccc(F)c3)C2)no1 (stereo not given),10%,12%,-9,-1
CCc1ccc(-c2c(C)sc(NC(C)=O)c2C(N)=O)cc1,?,50µM*,6,6
Cc1cc(C)n2nc3nc(N4CCCC4)nc(-c4ccccc4)c3c2n1,10µM*,16%,2,6
O=C(NC(=S)Nc1ccc(N2CCN(C(=O)c3ccccc3)CC2)cc1)c1cccs1,13µM*,16%,-11,1
COC(=O)[C@@]1(Cc2ccc(F)cc2)[C@H]2c3cc(C(=O)N4CCCC4)n(Cc4ccccn4)c3C[C@H]2CN1C(=O)c1ccccc1,nt,-2%,nt,3
CCOc1ccc(NC(=O)N(Cc2cn(CC)c3ccccc23)C2CCCCCC2)cc1,nt,nt,1,nt
O=C(/C=C1\C(=O)Nc2ccccc21)/C=C1\C(=O)Nc2ccccc21,11%,1.4µM*,-17,-9
O=[N+]([O-])c1cc(-c2nnc(Nc3ccccc3)c3ccccc23)ccc1N1CCOCC1,18µM*,3%,14,1
